Laboratory results taken from publication PMC4336329 (PLoS ONE, 2015).
Out of some 310,000 compounds screened, about 2,200 (0.71%) showed an effect of 50% or more. Effects have a minus sign here. Many of the other results were omitted from the sample, so strong results are more common in it than they were.

Target: human ether-à-go-go-related gene (hERG) potassium channel (human, UniProt Q12809)
Assay: primary screen, population patch clamp on CHO cells stably expressing hERG; higher = less effect of the substance

Chain of human ether-à-go-go-related gene (hERG) potassium channel (Q12809 whole entry, looked up): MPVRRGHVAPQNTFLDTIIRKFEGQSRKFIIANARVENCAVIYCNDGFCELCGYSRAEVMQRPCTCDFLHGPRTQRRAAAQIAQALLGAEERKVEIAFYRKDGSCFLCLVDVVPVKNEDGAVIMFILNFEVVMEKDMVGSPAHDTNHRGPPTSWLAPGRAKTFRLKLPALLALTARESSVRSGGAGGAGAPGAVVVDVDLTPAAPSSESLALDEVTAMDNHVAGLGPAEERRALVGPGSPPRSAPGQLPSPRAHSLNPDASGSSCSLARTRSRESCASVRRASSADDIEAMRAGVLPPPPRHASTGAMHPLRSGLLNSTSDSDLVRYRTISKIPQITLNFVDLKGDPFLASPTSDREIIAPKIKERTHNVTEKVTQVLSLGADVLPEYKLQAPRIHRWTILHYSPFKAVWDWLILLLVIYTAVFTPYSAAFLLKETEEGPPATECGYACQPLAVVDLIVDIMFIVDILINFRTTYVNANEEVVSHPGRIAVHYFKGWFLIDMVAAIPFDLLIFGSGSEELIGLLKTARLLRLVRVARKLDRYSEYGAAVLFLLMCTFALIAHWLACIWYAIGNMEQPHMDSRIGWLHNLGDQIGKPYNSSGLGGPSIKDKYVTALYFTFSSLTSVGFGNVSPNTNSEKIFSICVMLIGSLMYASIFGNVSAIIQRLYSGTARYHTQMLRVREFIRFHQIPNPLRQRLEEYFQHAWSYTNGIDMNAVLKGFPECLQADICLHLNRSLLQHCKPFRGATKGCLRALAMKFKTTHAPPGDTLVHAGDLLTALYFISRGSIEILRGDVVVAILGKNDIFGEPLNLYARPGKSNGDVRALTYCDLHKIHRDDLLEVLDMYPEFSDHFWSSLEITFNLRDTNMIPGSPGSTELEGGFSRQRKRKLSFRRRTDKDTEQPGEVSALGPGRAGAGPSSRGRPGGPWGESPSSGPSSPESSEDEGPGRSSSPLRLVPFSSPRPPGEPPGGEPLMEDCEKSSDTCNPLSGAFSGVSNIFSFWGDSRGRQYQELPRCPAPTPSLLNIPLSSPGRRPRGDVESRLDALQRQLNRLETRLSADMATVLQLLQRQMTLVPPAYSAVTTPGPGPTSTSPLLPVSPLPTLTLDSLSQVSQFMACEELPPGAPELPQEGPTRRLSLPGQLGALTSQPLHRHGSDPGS

| Compound | hERG current change (%, negative = inhibition) at 1uM [%] |
| --- | --- |
| CC(Oc1ccc(Cl)cc1Cl)C(=O)OCC(=O)c1c(N)n(C)c(=O)n(C)c1=O (stereo not shown) | -57.5 |
| Cc1ccc(S(=O)(=O)N(C)c2ccc(C(=O)Nc3c(C)n(C)n(-c4ccccc4)c3=O)cc2)cc1 | 4.15 |
| CSc1ccc(/C=C(/NC(=O)c2ccccc2)C(=O)NCCN2CCOCC2)cc1 | -10.3 |
| O=C(c1ccco1)N1CCN(Cc2nnc(-c3cccc(Br)c3)o2)CC1 | -51.6 |
| CC(C)(C)NC(=O)C(c1ccco1)N(Cc1ccc(F)cc1)C(=O)c1snc(C(N)=O)c1N (stereo not shown) | -6.09 |
| O=C(CSc1ccc2nnc(-c3ccncc3)n2n1)NCc1ccco1 | -7.28 |
| O=C(NCC1(N2CCCCC2)CCCCC1)C1CC(=O)N(c2ccc3c(c2)OCCO3)C1 (stereo not shown) | 14.3 |
| O=C(Cc1ccc(F)cc1)N1CCN(c2ccc([N+](=O)[O-])cc2)CC1 | -45.8 |
| Cc1ccc(C(=O)N/C(=C\c2ccc(C(C)C)cc2)C(=O)NCCCN2CCOCC2)cc1 | -61.4 |
| Cc1ccc(NC(=O)COC(=O)CN2C(=O)COc3ccccc32)cc1 | 13.2 |
| CCN(CC)CCCN1C(=O)CSC1c1ccc2c(c1)OCO2.Cl (stereo not shown) | -15.9 |
| O=C(NCc1cccnc1)C12CC3CC(CC(Cl)(C3)C1)C2 | 19 |
| COCCCn1c(SCC(=O)Nc2ccc3c(c2)OCCO3)nnc1-c1ccoc1C | 1.88 |
| COc1cc(CN2CCN(c3cccc(C)c3C)CC2)cc(Br)c1O | 1.25 |
| C=CCC(=O)N(CC)CC1CCCN(CCc2cccc(F)c2)C1 (stereo not shown) | -17.6 |
| COc1ccc(CC2(CO)CCN(S(=O)(=O)N(C)C)CC2)cc1 | 14.7 |
| O=C(c1ccc(F)cc1)C1CCN(C(=O)NCc2ccccc2)CC1 | -5.59 |
| N=c1c(C(=O)NCc2ccc(F)cc2)cc2c(=O)n3ccccc3nc2n1Cc1cccnc1 | -80.3 |
| CCC12CCCN3CCc4c(n(c5ccccc45)C(O)(C(=O)OC)C1)C32 (stereo not shown) | -2.18 |
| Cc1ncc(S(=O)(=O)c2ccccc2)c(-c2ccccc2Cl)n1 | 2.7 |
| CC(CCc1ccc(O)cc1)NCc1ccc(Br)cc1 (stereo not shown) | -66.8 |

| Compound | hERG current change (%, negative = inhibition) at 1uM [%] |
| --- | --- |
| CCN(CC)CCC(c1ccc(OC)cc1)c1c(O)cc(OC)cc1OC (stereo not shown) | -25.8 |
| O=C(c1cc(COc2ccc3ncccc3c2)on1)N1CCCC1 | 13.5 |
| Cc1ccc2[nH]c3c(=O)n(CCCN4CCN(C)CC4)cnc3c2c1 | -12.6 |
| CCOc1ccc(Br)cc1S(=O)(=O)NC1CC(C)(C)NC(C)(C)C1 | 17 |
| CCOC(=O)C1CCCN(C(=O)c2cc(-c3ccccc3)on2)C1 (stereo not shown) | 3.94 |
| CC(C)CCn1nnnc1C(c1ccccc1)N1CCN(C)CC1 (stereo not shown) | 9.6 |
| CN(C)CCN(Cc1ccco1)C(=O)c1oc2ccccc2c1NC(=O)COc1ccccc1 | -79.3 |
| CN1N=C(C(=O)NC2CCCc3c2cnn3-c2ccc(F)cc2F)CCC1=O (stereo not shown) | 6.91 |
| Cl.OC(COCc1ccccc1)CN1CCN(Cc2ccc3c(c2)OCO3)CC1 (stereo not shown) | -0.707 |
| C=CCn1c(SCC(O)Cn2c3ccccc3c3ccccc32)nnc1-c1ccco1 (stereo not shown) | 13.9 |
| CC(=O)N1CCc2cc(Br)cc(S(=O)(=O)CCC(=O)N3CCN(c4ccccn4)CC3)c21 | 6.2 |
| CC(=O)NC(=S)Nc1ccccc1N1CCN(C(=O)c2ccccc2)CC1 | 10.6 |
| CCN(CC)CCN1C(=O)C(=O)/C(=C(/O)c2ccc(F)cc2)C1c1cccnc1 (stereo not shown) | 14.9 |
| CC1CCC(C(C)C)C(OC(=O)C[n+]2cc(-c3ccc(Cl)cc3)n3c2CCC3)C1.[Cl-] (stereo not shown) | -25.6 |
| CCCCCCCCCCOC(=O)Cn1c(COc2ccc(Cl)cc2)[n+](C)c2ccccc21.[Cl-] | -79.1 |
| O=C(c1ccc2c(=O)n(Cc3ccccc3Cl)c(=S)[nH]c2c1)N1CCOCC1 | 13 |
| CCOC(=O)NCc1ccccc1 | -5.01 |
| Cc1[nH]nc(NCCO)c1[N+](=O)[O-] | -3.88 |
| CCOc1ccccc1CN1CCN(C/C=C/c2ccc(OC)cc2)CC1CCO (stereo not shown) | -13.6 |
| CCOCCCNc1nc2c(C)cccn2c(=O)c1/C=C1\SC(=S)N(C(C)CC)C1=O (stereo not shown) | 10.1 |
| COc1ccc(C2(C#N)CCC(=O)N2c2ccccc2)cc1 (stereo not shown) | 8.4 |

| Compound | hERG current change (%, negative = inhibition) at 1uM [%] |
| --- | --- |
| Cc1onc(-c2ccccc2)c1-c1ccnn1C(=O)NC(C)C | 6.54 |
| CC(=O)c1ccc(N2CCN(C(=O)COc3ccc(F)cc3)CC2)c(F)c1 | -62.7 |
| COc1cccc(/C=N/NC(=O)NC23CC4CC(CC(C4)C2)C3)c1O | 6.53 |
| CN(C)CCNc1nc2sc3c(c2c(=O)n1-c1ccc(F)cc1)CCCCC3 | 6.73 |
| CC(O)C[NH+]=c1cc(-c2ccccc2)oc2ccc(Cl)cc12.F[B-](F)(F)F (stereo not shown) | -57 |
| Cn1ncc(Br)c1C(=O)Nc1ccc(Br)cn1 | 16.3 |
| O=C(O)c1ccc(S(=O)(=O)c2ccc3c(c2)C(=O)N(NC(=O)c2ccncc2)C3=O)cc1 | 5.01 |
| COCCCC1CCN(C(=O)C2CCC(=O)N(CC3CCCCC3)C2)CC1 (stereo not shown) | 2.85 |
| CN(C)c1ccc(C(=O)Nc2ccc(O)c3c(=O)cc(-c4ccccc4Cl)oc23)cc1 | 2.71 |
| COc1ccc(NC2CCCN(C(=O)CSc3ccccc3)C2)cc1 (stereo not shown) | 8.31 |
| COc1ccc(N2C(=O)CC(NC34CC5CC(CC(C5)C3)C4)C2=O)c(OC)c1 (stereo not shown) | 8.85 |
| O=C(CN1CCN(Cc2ccccc2)CC1)Nc1nc2ccccc2s1 | -24.1 |
| O=C(CN1CCN(CC(=O)Nc2ccc3c(c2)OCO3)CC1)Nc1ccc(F)cc1 | -83.5 |
| CC(C)Cn1cnc2c(c(-c3ccccc3)c(-c3ccccc3)n2Cc2ccco2)c1=N | -26.2 |
| O=C(c1ccc2nc3ccccc3c(=O)n2c1)N1CCN(Cc2ccc3c(c2)OCO3)CC1 | -12.2 |
| Cc1ccc(S(=O)(=O)N(C)C)cc1NC(=O)COC(=O)C1CCN(S(=O)(=O)c2cccs2)CC1 | -58.4 |
| CC(NC(=O)c1cc(S(=O)(=O)N(C)C)ccc1Cl)c1ccc(-n2ccnc2)cc1 (stereo not shown) | -55.3 |
| COc1ccc(CNS(=O)(=O)c2ccc(-n3cnnn3)c(OC)c2)cc1 | -2.65 |
| O=C(Nc1ccnn1C1CCN(Cc2ccc(O)c(Cl)c2)CC1)C1CCCC1 | -6.39 |
